Structures can show the parent of a compound that is named as a salt. Unmarked numbers belong to inactive results.
Tested on: WPMY1-TUBA1B-RELA
Experiment: phenotypically active (imaging signature differs from DMSO and reproducible) at any of 0.3-9 uM (binary (1 = active, 0 = inactive)); higher = active
Settings: treatment time: 24 h
Summary of the method: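 Two criteria together defined phenotypic activity: deviation and reproducibility. Deviation meant ≥3 of 4 wells beyond the 95th percentile of Euclidean distances in solvent control wells, and reproducibility meant a median replicate Pearson correlation above the 95th percentile of non-replicates. Wells had been treated for 24 h at 0.3, 1, 3 or 9 µM in fifteen gene-edited A549, HepG2 and WPMY1 reporter lines before live imaging.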

| Compound | phenotypically active |
| --- | --- |
| O=P(O)(O)C(O)(Cc1cccnc1)P(=O)(O)O [risedronate] | 0 |
| O=C(CCc1ccc(O)cc1)c1c(O)cc(O)cc1O[C@@H]1O[C@H](CO)[C@@H](O)[C@H](O)[C@H]1O [Phloridzin] | 0 |
| CC(C)NCCCC1(C(N)=O)c2ccccc2-c2ccccc21 [indecainide] | 0 |
| COc1c2occc2cc2ccc(=O)oc12 [methoxsalen] | 0 |
| CC(=O)N[C@@H](CC(=O)O)C(=O)N[C@@H](CCC(=O)O)C(=O)O [Spaglumic acid] | 0 |
| OCC(CO)N[C@H]1C[C@](O)(CO)[C@@H](O)[C@H](O)[C@H]1O [Voglibose] | 0 |
| CCOc1ccccc1OCCN[C@H](C)Cc1ccc(OC)c(S(N)(=O)=O)c1 [tamsulosin] | 0 |
| O=C1NC(=O)/C(=C\c2cccc(C(F)(F)F)c2)S1 | 0 |
| NS(=O)(=O)c1cc(Cl)c(Cl)c(S(N)(=O)=O)c1 [diclofenamide] | 0 |
| CN1CCN2c3ncccc3Cc3ccccc3C2C1 (stereo unspecified) [Mirtazapine] | 0 |
| O=C1N(c2ccccc2)c2ccccc2C1(Cc1ccncc1)Cc1ccncc1 [linopirdine] | 0 |
| C[C@H]1[C@H](C)CC[C@]2(C(=O)O)CC[C@]3(C)C(=CC[C@@H]4[C@@]5(C)CC[C@H](O)C(C)(C)[C@@H]5CC[C@]43C)[C@H]12 [Ursolic acid] | 0 |
| CCOC(=O)[C@H](CCc1ccccc1)N[C@@H](C)C(=O)N1Cc2ccccc2C[C@H]1C(=O)O [quinapril] | 0 |
| CC1(C)CCC(C)(C)c2cc(C3(c4ccc(C(=O)O)cc4)OCCO3)ccc21 | 0 |
| CCCCCCCCCN1C[C@H](O)[C@@H](O)[C@H](O)[C@H]1CO [N-Nonyldeoxynojirimycin] | 0 |
| CC(=O)O[C@H]1C[C@@H]2CC[C@@H]3[C@H](CC[C@@]4(C)[C@H]3C[C@H]([N+]3(C)CCCCC3)[C@@H]4OC(C)=O)[C@@]2(C)C[C@@H]1N1CCCCC1 [vecuronium] | 0 |
| O=C(O)c1cc(/N=N/c2ccc(O)c(C(=O)O)c2)ccc1O [olsalazine] | 0 |
| CCOC(=O)[C@H](CCc1ccccc1)N[C@H]1CCc2ccccc2N(CC(=O)O)C1=O [benazepril] | 0 |

| Compound | phenotypically active |
| --- | --- |
| O=C(c1ccccc1)c1ccc2n1CCC2C(=O)O (stereo unspecified) [ketorolac] | 0 |
| CN1C(=O)CC[C@H]1c1cccnc1 [(-)-Cotinine] | 0 |
| CN1C(=O)OC(C)(C)C1=O [trimethadione] | 0 |
| CCC(=C(CC)c1ccc(O)cc1)c1ccc(O)cc1 (stereo in doubt) [diethylstilbestrol] | 0 |
| CCOc1cc(CC(=O)N[C@@H](CC(C)C)c2ccccc2N2CCCCC2)ccc1C(=O)O [repaglinide] | 0 |
| O=C(Cn1ccnc1[N+](=O)[O-])NCc1ccccc1 [benznidazole] | 0 |
| CCCc1nn(C)c2c(=O)[nH]c(-c3cc(S(=O)(=O)N4CCN(C)CC4)ccc3OCC)nc12 [Sildenafil citrate] | 0 |
| CCN(CC)CC(=O)Nc1c(C)cccc1C [lidocaine] | 0 |
| COc1ccc([C@@H]2Sc3ccccc3N(CCN(C)C)C(=O)[C@@H]2OC(C)=O)cc1 [diltiazem] | 0 |
| COc1ccc(CCN(C)CCCN2CCc3cc(OC)c(OC)cc3CC2=O)cc1OC [zatebradine] | 0 |
| CC(C)NCC(O)c1ccc(O)c(O)c1 (stereo unspecified) [Isoproterenol hydrochloride] | 0 |
| O=C(O)c1ccc(O)c2ncccc12 | 0 |
| NCCCC[C@H](N[C@@H](CCc1ccccc1)C(=O)O)C(=O)N1CCC[C@H]1C(=O)O [lisinopril] | 0 |
| C#C[C@]1(O)CC[C@H]2[C@@H]3CCc4cc(OC5CCCC5)ccc4[C@H]3CC[C@@]21C [quinestrol] | 0 |
| O=C(NCc1ccccn1)Nc1nnc(-c2ccco2)o1 | 0 |
| O=C1c2ccccc2C(Cc2ccncc2)(Cc2ccncc2)c2ccccc21 | 0 |
| CCOC(=O)C(C)(C)Oc1ccc(Cl)cc1 [Clofibrate] | 0 |
| CC(C)(Sc1ccc(CCN(CCCCC2CCCCC2)C(=O)NC2CCCCC2)cc1)C(=O)O | 0 |

From the supplement of paper PMC7411054
